Drawing on ChEMBL document CHEMBL3988442, “University of Dundee, Small-Polar-MMV Screening Library” (2021), this text covers Percent Effect for 8 compounds.

Common to all, as to parameters: scale not given: direction of the effect not stated beside the values
In experiment [1] the target is Protein translocase subunit SecA (Escherichia coli (strain K12)) (UniProt P10408). As to the kind of experiment: Assay to Identify E. coli SecA ATPase Inhibitors. In kind it is functional. The following applies: 30 µM.
For experiment [2], the target named is T1, Ubiquitin-activating enzyme e1, putative (Leishmania donovani (strain BPK282A1)) (UniProt E9BSI1).
T1 sequence (whole entry): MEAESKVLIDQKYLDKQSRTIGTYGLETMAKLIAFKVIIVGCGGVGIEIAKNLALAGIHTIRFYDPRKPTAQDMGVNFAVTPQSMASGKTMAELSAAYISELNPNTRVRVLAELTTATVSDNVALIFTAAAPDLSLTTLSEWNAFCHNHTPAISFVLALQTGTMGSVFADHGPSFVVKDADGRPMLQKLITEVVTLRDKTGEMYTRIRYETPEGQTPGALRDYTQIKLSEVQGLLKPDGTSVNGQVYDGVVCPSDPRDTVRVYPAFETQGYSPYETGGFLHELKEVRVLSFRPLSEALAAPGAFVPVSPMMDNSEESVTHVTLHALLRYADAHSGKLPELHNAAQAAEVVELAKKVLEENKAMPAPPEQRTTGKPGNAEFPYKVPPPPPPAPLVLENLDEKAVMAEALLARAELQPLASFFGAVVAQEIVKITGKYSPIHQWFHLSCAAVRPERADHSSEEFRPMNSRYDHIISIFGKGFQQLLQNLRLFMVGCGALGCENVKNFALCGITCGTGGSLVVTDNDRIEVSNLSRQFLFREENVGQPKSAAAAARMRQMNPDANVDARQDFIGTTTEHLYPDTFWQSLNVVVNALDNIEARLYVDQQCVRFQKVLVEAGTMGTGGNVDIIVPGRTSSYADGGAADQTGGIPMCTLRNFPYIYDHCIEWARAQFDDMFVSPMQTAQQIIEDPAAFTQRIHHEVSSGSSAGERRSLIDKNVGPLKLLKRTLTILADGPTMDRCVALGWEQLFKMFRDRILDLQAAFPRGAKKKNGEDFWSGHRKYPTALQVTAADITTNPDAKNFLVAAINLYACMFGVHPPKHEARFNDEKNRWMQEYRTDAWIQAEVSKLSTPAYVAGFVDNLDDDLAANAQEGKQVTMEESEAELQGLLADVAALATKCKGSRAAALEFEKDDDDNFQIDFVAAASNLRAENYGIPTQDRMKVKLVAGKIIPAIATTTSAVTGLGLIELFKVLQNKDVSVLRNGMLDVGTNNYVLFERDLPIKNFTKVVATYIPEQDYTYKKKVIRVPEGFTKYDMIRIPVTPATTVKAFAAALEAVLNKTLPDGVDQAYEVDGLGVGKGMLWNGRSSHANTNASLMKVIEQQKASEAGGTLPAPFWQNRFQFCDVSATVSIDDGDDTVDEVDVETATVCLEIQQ
In words: Leishmania donovani Ubiquitin Activating Enzyme (LdE1). In kind it is functional. As to conditions: 30 µM.

Experiment [3] addresses AMP-activated protein kinase, AMPK (Homo sapiens) (UniProt P54646+O43741+P54619+Q9UGJ0+Q9Y478+Q13131+Q9UGI9). In words: AMP-dependent Kinase enzyme assay. An in vitro enzyme assay that detects ADP turnover that is directly proportional to AMPK activity. This uses naive AMPK that is activated during the assay with MK-8722. It is filed as functional. As to conditions: 30 µM.

The target of experiment [4] is Sialic acid-binding Ig-like lectin 9 (Homo sapiens) (UniProt Q9Y336). As to the kind of experiment: Hs-Siglec9 ALPHAscreen SOP 20170721. As to conditions: 10 µM.
Experiment [5] has as its system Trypanosoma cruzi. As to the kind of experiment: Trypanosoma cruzi phosphomannomutase and mannose-1-phosphate guanylyltransferase assay. It is filed as functional. As to conditions: 10 µM.
The target of experiment [6] is T2, Arginase-2, mitochondrial (Homo sapiens) (UniProt P78540).
T2 sequence (whole entry): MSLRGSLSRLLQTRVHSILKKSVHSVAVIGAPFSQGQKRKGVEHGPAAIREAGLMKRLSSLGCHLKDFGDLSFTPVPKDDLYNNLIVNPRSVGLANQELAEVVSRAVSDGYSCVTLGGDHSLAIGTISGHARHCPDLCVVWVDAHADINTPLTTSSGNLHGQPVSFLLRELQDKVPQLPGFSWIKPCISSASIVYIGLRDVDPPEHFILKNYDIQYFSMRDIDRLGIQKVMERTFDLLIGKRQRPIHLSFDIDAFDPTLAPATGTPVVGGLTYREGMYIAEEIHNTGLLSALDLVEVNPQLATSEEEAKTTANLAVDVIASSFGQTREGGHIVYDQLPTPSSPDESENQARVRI
In words: in vitro enzyme assay to detect the production of urea directly proportional to the activity of Arginase II. Also: in the data most compounds retested in dose-response had high values. In kind it is functional. As to conditions: 33.3 µM.

Experiment [7] deals with T3, Proteasome subunit beta (Trypanosoma cruzi) (UniProt O96673).
T3 sequence (whole entry): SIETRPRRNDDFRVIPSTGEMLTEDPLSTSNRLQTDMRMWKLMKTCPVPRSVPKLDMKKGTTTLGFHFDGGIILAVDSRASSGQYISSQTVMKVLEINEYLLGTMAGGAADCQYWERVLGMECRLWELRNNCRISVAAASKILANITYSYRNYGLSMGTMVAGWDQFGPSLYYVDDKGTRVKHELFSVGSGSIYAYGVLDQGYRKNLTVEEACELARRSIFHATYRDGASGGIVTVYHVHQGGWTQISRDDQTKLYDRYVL
As to the kind of experiment: Trypanosoma cruzi proteasome chymotrypsin-like activity (TcProtChymo) assay. Also: in the data most compounds retested in dose-response had high values. In kind it is functional. As to conditions: 9.37 µM.

For experiment [8], the species on record is Homo sapiens. In words: To identify inhibition of the IFN signalling (Jak-Stat) pathway via expression of an eGFP reporter gene under the control of an IFN-stimulated response element (ISRE) containing MxA promoter. In kind it is functional. As to conditions: 30 µM.
The target in experiment [9] is T4, Tyrosyl-tRNA synthetase, putative (Trypanosoma cruzi (strain CL Brener)) (UniProt Q4DSP6).
T4 sequence (whole entry): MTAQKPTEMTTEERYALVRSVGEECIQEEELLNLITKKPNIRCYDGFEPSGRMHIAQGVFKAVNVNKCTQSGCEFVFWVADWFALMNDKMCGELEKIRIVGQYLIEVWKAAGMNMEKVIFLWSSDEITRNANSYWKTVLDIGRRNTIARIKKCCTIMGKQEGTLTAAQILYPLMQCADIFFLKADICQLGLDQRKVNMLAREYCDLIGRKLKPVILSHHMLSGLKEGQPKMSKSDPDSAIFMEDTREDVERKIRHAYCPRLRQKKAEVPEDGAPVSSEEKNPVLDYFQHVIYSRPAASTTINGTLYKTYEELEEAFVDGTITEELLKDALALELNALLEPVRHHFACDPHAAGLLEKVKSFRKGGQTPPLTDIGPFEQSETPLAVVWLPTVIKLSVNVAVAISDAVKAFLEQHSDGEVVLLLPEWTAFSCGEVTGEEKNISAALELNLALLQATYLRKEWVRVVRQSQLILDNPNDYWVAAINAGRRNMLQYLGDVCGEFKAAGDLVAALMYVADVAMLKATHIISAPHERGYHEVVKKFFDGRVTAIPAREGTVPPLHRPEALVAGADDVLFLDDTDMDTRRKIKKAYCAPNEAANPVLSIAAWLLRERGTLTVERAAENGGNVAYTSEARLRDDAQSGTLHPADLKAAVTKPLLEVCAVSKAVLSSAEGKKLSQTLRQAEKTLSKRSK
As to the kind of experiment: Trypanosoma cruzi tyrosyl tRNA synthetase (TcYRS) _High Tyrosine SOP. Also: in the data most compounds retested in dose-response had high values. The following applies: 30 µM. It is filed as functional.

For experiment [10], the target named is T4, Tyrosyl-tRNA synthetase, putative (Trypanosoma cruzi (strain CL Brener)). As to the kind of experiment: Trypanosoma cruzi tyrosyl tRNA synthetase (TcYRS) SOP. In kind it is functional. As to conditions: 30 µM.
The target of experiment [11] is Chromo domain-containing protein 1 (Saccharomyces cerevisiae (strain ATCC 204508 / S288c) (Baker's yeast)) (UniProt P32657). As to the kind of experiment: ScCHD-1 Enzyme Inhibition Assay. Also: in the data most compounds retested in dose-response had high values. In kind it is functional. The following applies: 30 µM.

Each structure is given as a SMILES string. For some of these results: Potency and affinity values are given separately.

Sequence of Protein translocase subunit SecA (Escherichia coli (strain K12)) (P10408 whole entry): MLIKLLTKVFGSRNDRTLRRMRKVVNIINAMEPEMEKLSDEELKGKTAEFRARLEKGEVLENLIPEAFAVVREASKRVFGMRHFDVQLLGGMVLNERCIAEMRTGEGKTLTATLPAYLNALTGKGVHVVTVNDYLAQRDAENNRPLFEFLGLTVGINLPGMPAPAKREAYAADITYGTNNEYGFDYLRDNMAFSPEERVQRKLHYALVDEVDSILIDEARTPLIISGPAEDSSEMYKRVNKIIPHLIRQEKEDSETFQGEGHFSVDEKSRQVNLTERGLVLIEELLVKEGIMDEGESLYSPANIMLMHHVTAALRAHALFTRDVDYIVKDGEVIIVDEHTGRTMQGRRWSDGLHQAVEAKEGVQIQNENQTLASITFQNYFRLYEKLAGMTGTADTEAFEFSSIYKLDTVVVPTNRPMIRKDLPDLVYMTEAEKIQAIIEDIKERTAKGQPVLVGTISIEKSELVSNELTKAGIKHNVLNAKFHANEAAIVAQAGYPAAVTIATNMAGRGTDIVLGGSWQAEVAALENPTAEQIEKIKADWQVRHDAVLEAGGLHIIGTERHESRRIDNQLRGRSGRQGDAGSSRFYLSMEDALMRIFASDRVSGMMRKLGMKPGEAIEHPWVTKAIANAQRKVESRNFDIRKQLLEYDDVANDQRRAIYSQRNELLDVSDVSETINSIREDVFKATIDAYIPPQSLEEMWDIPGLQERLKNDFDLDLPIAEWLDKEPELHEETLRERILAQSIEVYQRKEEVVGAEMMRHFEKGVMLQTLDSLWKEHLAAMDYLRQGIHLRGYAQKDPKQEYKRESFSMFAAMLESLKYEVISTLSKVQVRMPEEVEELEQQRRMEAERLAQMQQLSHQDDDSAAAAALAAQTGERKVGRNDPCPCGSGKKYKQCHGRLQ
Sequence of Chromo domain-containing protein 1 (Saccharomyces cerevisiae (strain ATCC 204508 / S288c) (Baker's yeast)) (P32657 whole entry, the tested form may be a part): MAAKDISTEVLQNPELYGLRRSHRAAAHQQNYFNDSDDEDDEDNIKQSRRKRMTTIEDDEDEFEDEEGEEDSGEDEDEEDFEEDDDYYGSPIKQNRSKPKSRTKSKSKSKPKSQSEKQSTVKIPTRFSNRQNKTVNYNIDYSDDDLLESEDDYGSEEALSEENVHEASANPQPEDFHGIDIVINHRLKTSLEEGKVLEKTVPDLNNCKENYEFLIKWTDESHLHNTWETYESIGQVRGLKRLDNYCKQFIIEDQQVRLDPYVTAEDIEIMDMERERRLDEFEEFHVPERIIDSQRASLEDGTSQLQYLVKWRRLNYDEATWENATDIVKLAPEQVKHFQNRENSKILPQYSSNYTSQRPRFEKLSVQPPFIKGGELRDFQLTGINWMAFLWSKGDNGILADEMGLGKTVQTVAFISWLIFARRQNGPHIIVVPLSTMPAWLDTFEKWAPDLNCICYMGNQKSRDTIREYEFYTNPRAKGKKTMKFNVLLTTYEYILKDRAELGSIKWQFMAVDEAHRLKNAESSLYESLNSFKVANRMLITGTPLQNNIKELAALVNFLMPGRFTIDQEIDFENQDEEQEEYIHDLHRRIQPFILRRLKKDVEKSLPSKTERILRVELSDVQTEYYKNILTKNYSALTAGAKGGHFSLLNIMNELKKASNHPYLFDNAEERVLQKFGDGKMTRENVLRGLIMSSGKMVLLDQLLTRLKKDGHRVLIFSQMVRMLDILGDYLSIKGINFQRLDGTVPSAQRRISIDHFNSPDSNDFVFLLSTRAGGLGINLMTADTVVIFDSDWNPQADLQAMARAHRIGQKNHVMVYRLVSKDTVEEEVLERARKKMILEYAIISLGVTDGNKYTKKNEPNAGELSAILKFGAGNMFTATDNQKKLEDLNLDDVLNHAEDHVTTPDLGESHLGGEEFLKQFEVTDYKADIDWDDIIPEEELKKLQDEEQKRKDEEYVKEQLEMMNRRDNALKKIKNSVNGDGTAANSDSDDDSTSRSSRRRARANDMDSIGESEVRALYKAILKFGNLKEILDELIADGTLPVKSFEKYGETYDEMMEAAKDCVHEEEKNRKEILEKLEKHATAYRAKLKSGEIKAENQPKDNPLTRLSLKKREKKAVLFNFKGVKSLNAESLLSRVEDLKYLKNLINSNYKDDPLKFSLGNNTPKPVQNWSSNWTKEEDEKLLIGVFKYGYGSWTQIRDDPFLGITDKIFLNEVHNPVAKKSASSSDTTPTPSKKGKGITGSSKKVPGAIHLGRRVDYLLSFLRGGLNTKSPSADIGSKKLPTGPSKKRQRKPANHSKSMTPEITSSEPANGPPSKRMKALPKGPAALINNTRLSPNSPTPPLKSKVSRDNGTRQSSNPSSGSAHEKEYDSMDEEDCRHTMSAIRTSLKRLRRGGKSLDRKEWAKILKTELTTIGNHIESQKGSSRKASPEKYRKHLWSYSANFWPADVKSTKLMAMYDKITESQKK
Sequence of Sialic acid-binding Ig-like lectin 9 (Homo sapiens) (Q9Y336 whole entry): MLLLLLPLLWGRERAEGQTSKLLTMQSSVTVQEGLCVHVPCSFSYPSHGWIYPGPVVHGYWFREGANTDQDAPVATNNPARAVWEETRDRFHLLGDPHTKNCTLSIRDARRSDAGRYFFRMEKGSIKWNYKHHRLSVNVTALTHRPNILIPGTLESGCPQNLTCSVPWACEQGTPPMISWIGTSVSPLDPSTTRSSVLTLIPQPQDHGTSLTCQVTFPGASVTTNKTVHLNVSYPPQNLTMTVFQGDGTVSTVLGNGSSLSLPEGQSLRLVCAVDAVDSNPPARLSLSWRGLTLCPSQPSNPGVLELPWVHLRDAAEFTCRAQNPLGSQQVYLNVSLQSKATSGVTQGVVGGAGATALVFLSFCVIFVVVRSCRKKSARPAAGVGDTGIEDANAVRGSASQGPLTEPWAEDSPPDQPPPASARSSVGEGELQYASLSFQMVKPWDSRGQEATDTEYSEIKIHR

With `Cc1csc(N2CCCN(C(=O)C(C)n3ccnc3)CC2)n1` (stereo not drawn), the Percent Effect was -4.19% in experiment [1]; 8.11% in experiment [2]; 5.77% in [3]; 0.506% in [4]; 6.78% in experiment [5]; -2.77% in experiment [6]. Also, the Percent Effect is -0.718% in [7]; 10.8% in experiment [8]; 5.94% in [9]; 15.8% in experiment [10]; 1.79% in [11].
For `CCc1ccc(C(=O)Nc2ccc(CC3CC(=O)NC3=O)cc2)cc1` (stereo not drawn), the Percent Effect in [1] was -1.66%; in experiment [2], 8.22%; in experiment [3] it was 15.3%; in experiment [4] it was 3.15%; in [5], 1.76%; in experiment [6] it was 5.46%. The Percent Effect in experiment [7] was 11.9%; in experiment [8], 11.7%; in experiment [9] it was 2.15%; in experiment [10], 12.5%; in experiment [11], -6.28%.
As to `Cc1cnc(CN(C)C2CCN(CC(=O)Nc3c(C)n[nH]c3C)C2)o1` (stereo not drawn), the Percent Effect in [1] is 3.19%; in experiment [2] it was 20.2%; in experiment [3] it was 14.2%; in experiment [4] it was -1.23%; in [5], -9.54%; in [6] it was 6.84%. The Percent Effect in experiment [7] is 6.63%; in [8] it was 33.5%; in experiment [9], 5.42%; in experiment [10], 8.86%; in experiment [11], -4.79%.
Take `Cc1nc(C)n(CC2CCCN2CC(=O)NCc2ccco2)n1` (stereo not drawn): the Percent Effect is -0.786% in experiment [1]; 2.74% in [2]; 1.19% in [3]; 4.18% in experiment [4]; 0.979% in experiment [5]; -1.36% in experiment [6]. Besides, the Percent Effect was 13.8% in [7]; 6.45% in experiment [8]; 1.07% in [9]; -2.5% in experiment [10]; -3.99% in [11].
Take `Cc1cc(C)n(CC2CCCN2C(=O)c2ccc3c(c2)nnn3C)n1` (stereo not drawn): the Percent Effect in experiment [1] was -3.73%; in experiment [2] it was 8.22%; in [3], -3.73%; in [4] it was -4.94%; in [5] it was -2.94%; in experiment [6] it was 7.27%. The Percent Effect in [7] was 14.9%; in experiment [8], -9.03%; in [9], 3.23%; in experiment [10], 7.5%; in experiment [11], -4.89%.
Regarding `COC[C@@H]1CC[C@H]2[C@H](CCN2C(=O)c2ccncc2F)O1`, the Percent Effect in experiment [1] was -5.45%; in experiment [2], 2.7%; in experiment [3], -0.0287%; in experiment [4] it was 17.9%; in [5] it was 2.05%; in [6], 2.73%. Further, the Percent Effect in [7] is -4.21%; in [8], -15.4%; in experiment [9], 5.38%; in experiment [10] it was 13.6%; in experiment [11] it was -2.68%.
For `Cn1cccc1C(=O)Nc1cc(F)ccc1OCC1CCCO1` (stereo not drawn), the Percent Effect is -2.17% in experiment [1]; -2.6% in experiment [2]; 2.66% in experiment [3]; 13.6% in [4]; 6.74% in [5]; 2.85% in [6]. Further, the Percent Effect is 0.507% in experiment [7]; 4.16% in experiment [8]; -5.83% in experiment [9]; 0% in [10]; -1.65% in experiment [11].
As to `Cc1nn(C)c(Cl)c1C1CCCN1CC(=O)NCc1ccccn1` (stereo not drawn), the Percent Effect is -0.227% in experiment [1]; 1.27% in experiment [2]; 8.81% in experiment [3]; -1.21% in experiment [4]; 0.513% in [5]; -0.215% in [6]. The Percent Effect in [7] was found to be 12.2%; in [8], 22.5%; in experiment [9], 4.17%; in experiment [10] it was 10.1%; in [11], 3%.
